# Reference: PubChem BioAssay (EPA / NIEHS)
# “And” between values parts separate entries of the source, which are not always exact repeats. Equal entries are not always repeated. Records with an inconclusive call do not appear. The source holds several records for some structures; these can differ, active in one and inactive in another. The source made the active and inactive calls. Rule for the calls: active = hit-call score of the fitted dose curve at least 0.9, where 1 is the maximum; inconclusive = response in the unintended direction; inactive = score below 0.9.
# Experiments:
# [1] = ATG_XTT_Cytotoxicity: Cytotoxicity Assessment in the Attagene TRANS-FACTORIAL HepG2 Assay (AID 2283584)
# Outline: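 HepG2 human liver cells, transiently transfected with multiple GAL4-UAS reporter units, were dosed and read at 24 h by XTT as cell number. Loss of signal was fitted relative to DMSO negative control baseline.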
# [2] = TOX21_p53_BLA_p2_viability: Viability Assessment in the Tox21 HCT-116 p53 Agonism Beta-lactamase Assay, Phase 2 (AID 2283591);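 note: compound exposure lasted 16 h at 37 °C; actives lower the ATP signal meaning cytotoxicity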
# Outline: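 HCT116 p53-bla cells, 4000/well, dosed after 5 h plating (217-fold dilution of DMSO stocks) and incubated 16 h at 37C. Viability taken as cellular ATP by CellTiter-Glo luminescence after 30 min RT; signal loss marks cytotoxicity.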
# [3] = molecular target: Cellular tumor antigen p53 (Homo sapiens) (UniProt P04637); assay: TOX21_p53_BLA_p2_ratio: Tox21 HCT-116 p53 Agonism Beta-lactamase Assay, Ratio, Phase 2 (AID 2283592)
# Outline: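 HCT116 cells carrying a p53-responsive beta-lactamase reporter were plated, incubated 5 h at 37C, then dosed with compounds in DMSO (217-fold dilution) for 16 h. CCF4-AM substrate was added for 2 h at room temperature; the 460/530 nm emission ratio gave gain-of-signal activity relative to DMSO.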
# [4] = molecular target: Cellular tumor antigen p53 (Homo sapiens) (UniProt P04637); assay: TOX21_p53_BLA_p3_ratio: Tox21 HCT-116 p53 Agonism Beta-lactamase Assay, Ratio, Phase 3 (AID 2283596)
# Outline: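 HCT116 p53-bla cells (4000/well) given compound in DMSO (217-fold dilution) after 5 h, incubated 16 h at 37C. CCF4-AM substrate 2 h at room temperature; 460/530 nm emission ratio, gain fitted against DMSO.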
# [5] = TOX21_p53_BLA_p4_viability: Viability Assessment in the Tox21 HCT-116 p53 Agonism Beta-lactamase Assay, Phase 4 (AID 2283597);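 note: hits lower the luminescence signal meaning cytotoxicity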
# Outline: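 HCT116 p53-bla cells (4000/well) rested 5 h at 37C, then received compounds in DMSO (217-fold dilution) for 16 h at 37C, 5% CO2. CellTiter-Glo was added after the CCF4-AM read, and luminescence was read after 30 min at room temperature.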
# [6] = molecular target: Cellular tumor antigen p53 (Homo sapiens) (UniProt P04637); assay: TOX21_p53_BLA_p5_ratio: Tox21 HCT-116 p53 Agonism Beta-lactamase Assay, Ratio, Phase 5 (AID 2283599)
# Outline: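 HCT-116 p53-bla cells (4000/well) plated 5 h, dosed with compound (217-fold DMSO dilution) for 16 h at 37 C; CCF4-AM substrate 2 h at room temperature. Activity is the 460/530 nm emission ratio (405 nm excitation), fitted in gain-of-signal direction versus DMSO.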
# [7] = TOX21_p53_BLA_p3_viability: Viability Assessment in the Tox21 HCT-116 p53 Agonism Beta-lactamase Assay, Phase 3 (AID 2283593);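 note: cells exposed to compound for 16 h before reading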
# Outline: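 HCT116 cells, 4000/well, dosed 5 h after plating by pin transfer (217-fold dilution from DMSO stock) and incubated 16 h at 37C, 5% CO2. Viability read as ATP luminescence with CellTiter-Glo after 30 min at room temperature.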
# Sequence of Cellular tumor antigen p53 (Homo sapiens) (P04637 whole entry, looked up): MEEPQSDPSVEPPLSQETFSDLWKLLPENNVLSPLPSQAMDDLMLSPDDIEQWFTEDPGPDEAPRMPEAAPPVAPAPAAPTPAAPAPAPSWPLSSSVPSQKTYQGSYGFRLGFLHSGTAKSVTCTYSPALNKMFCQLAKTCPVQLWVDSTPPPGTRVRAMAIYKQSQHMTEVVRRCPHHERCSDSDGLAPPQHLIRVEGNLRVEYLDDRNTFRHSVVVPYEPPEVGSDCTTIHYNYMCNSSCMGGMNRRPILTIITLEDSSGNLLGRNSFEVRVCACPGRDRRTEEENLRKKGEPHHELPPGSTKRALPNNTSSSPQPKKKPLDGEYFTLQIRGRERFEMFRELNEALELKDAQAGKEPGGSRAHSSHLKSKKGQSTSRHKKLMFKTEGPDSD
compound,measurement,setting,value
Nc1cc([N+](=O)[O-])ccc1C(=O)O,outcome,[1],inactive
same,outcome,[2],inactive
same,outcome,[3],inactive
same,outcome,[4],inactive
same,outcome,[5],inactive
same,outcome,[6],inactive
CCCCCC1C(=O)CCC1CC(=O)OC (configuration not stated),outcome,[1],inactive
same,outcome,[2],inactive
same,outcome,[7],inactive
same,outcome,[4],inactive
C=CC(O)CCCCC (configuration not stated),outcome,[1],inactive
same,outcome,[2],inactive
same,outcome,[3],inactive
same,outcome,[5],inactive
CC(=O)Nc1cc(S(=O)(=O)O)cc2cc(S(=O)(=O)O)c(N=Nc3ccccc3)c(O)c12,outcome,[1],inactive
same,outcome,[2],inactive
same,outcome,[3],inactive
same,outcome,[4],inactive
same,outcome,[5],inactive
same,outcome,[6],inactive
CCCCCCOc1ccc(O)cc1,outcome,[1],inactive
same,AC50,[2],45.6 µM (active)
same,AC50,[3],34 µM (active)
same,AC50,[4],36.3 µM (active)
same,AC50,[5],65 µM (active)
same,AC50,[6],52.4 µM (active)
NC(=O)NC(N)=O,outcome,[1],inactive
same,outcome,[2],inactive
same,outcome,[3],inactive
same,outcome,[4],inactive
same,outcome,[6],inactive
Cc1cc(N)n(-c2ccccc2)n1,outcome,[1],inactive
same,outcome,[2],inactive
same,outcome,[7],inactive
CC(=O)CCC=C(C)CCC=C(C)C,outcome,[1],inactive
same,outcome,[2],inactive
same,outcome,[3],inactive
same,outcome,[4],inactive
same,outcome,[5],inactive
same,outcome,[6],inactive
O=c1cc(-c2ccc(O)cc2)oc2cc(O)cc(O)c12,outcome,[1],inactive
same,outcome,[2],inactive
same,outcome,[3],inactive
same,AC50,[4],14.6 µM (active)
same,outcome,[4],inactive
same,outcome,[5],inactive
same,outcome,[6],inactive
CC(C)OB(OC(C)C)OC(C)C,outcome,[1],inactive
same,outcome,[2],inactive
same,outcome,[3],inactive
same,outcome,[4],inactive
same,outcome,[5],inactive
NC(=O)c1cnccn1,outcome,[1],inactive
same,outcome,[2],inactive
same,outcome,[3],inactive
same,outcome,[7],inactive
same,outcome,[4],inactive
same,outcome,[6],inactive
COC(=O)C(C)Oc1ccc(Oc2ncc(C(F)(F)F)cc2Cl)cc1 (configuration not stated),outcome,[1],inactive
same,outcome,[2],inactive
same,outcome,[3],inactive
same,outcome,[4],inactive
same,outcome,[5],inactive
O=[N+]([O-])c1cc(N(CCO)CCO)ccc1NCCO,outcome,[1],inactive
same,outcome,[2],inactive
same,outcome,[3],inactive
same,outcome,[4],inactive
same,outcome,[5],inactive
CCCCCCCCCCCCCC(=O)OCC,outcome,[1],inactive
same,outcome,[2],inactive
same,outcome,[3],inactive
same,outcome,[4],inactive
same,outcome,[5],inactive
CC(=O)CC(=O)N(C)C,outcome,[1],inactive
same,outcome,[2],inactive
same,outcome,[3],inactive
same,outcome,[4],inactive
same,outcome,[5],inactive
same,outcome,[6],inactive
C=C/C(C)=C/C/C=C(\C)CCC=C(C)C,outcome,[1],inactive
same,outcome,[2],inactive
same,outcome,[7],inactive
same,outcome,[4],inactive
CC/C=C\C#N,outcome,[1],inactive
same,outcome,[2],inactive
same,outcome,[3],inactive
same,outcome,[4],inactive
same,outcome,[5],inactive
C[C@H](CCC(=O)O)[C@H]1CC[C@H]2[C@@H]3CC[C@@H]4C[C@H](O)CC[C@]4(C)[C@H]3CC[C@]12C,outcome,[1],inactive
same,AC50,[2],16.3 µM (active) and 14.2 µM (active)
same,AC50,[7],31.4 µM (active) and 30 µM (active)
same,AC50,[4],31.1 µM (active)
same,outcome,[4],inactive
same,AC50,[5],13.5 µM (active)
same,outcome,[5],inactive
same,AC50,[6],18.2 µM (active)
same,outcome,[6],inactive
